According to PubChem BioAssay (Tox21):
Results filed as inconclusive are left out. Calls of active or inactive are those of the source. The call rests on the fitted dose curve; in most records, active means well fitted curve in the direction sought with a large enough effect in the repeat runs; inconclusive means weak or mixed curves; inactive means no such curve, though single readings can be large; an effect the other way counts as inactive or inconclusive.

experiment: A CellTox Green Cytotoxicity Assay to monitor cytotoxicity in HEK293 cells - 0 hour (AID 1224869); details: CellTox Green fluorescence; series mostly up to 76.8 µM; cytotoxicity: at the top concentration
Summary of the method: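 Nonlytic real-time cytotoxicity: HEK293 + CellTox Green reagent plated, 5 h preincubation, pintool compound addition (23 nL in DMSO), 37 C for 40 h, fluorescence measured at successive time points.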
Further: nearly all actives have a fitted effect of over 50% in size.
On the % scale 0 is the no-effect control and ±100 the full control effect.

SMILES | cytotoxicity | Potency
CC(=O)CCC(C)=O | 0.525% (inactive) | 
Cc1ccccc1C(=O)Nc1cccc(OC(C)C)c1 | 2.27% (inactive) | 
CCCC(Cn1cncn1)c1ccc(Cl)cc1Cl (stereo unspecified) | 0.096% (inactive) | 
CCc1ccc(C(=O)NN(C(=O)c2cc(C)cc(C)c2)C(C)(C)C)cc1 | -5.41% (inactive) | 
CCO[C@H]1O[C@@H]2OC3(C)CC[C@H]4[C@H](C)CC[C@@H]([C@H]1C)[C@@]24OO3 | 1.59% [at 35.3 µM] (inactive) | 
BrCCCCBr | 4.13% (inactive) | 
c1cc2ccc3cccc4ccc(c1)c2c34 | -2.34% (inactive) | 
C[C@@H]1CC[C@H]2[C@@H](C)C(=O)O[C@@H]3O[C@@]4(C)CC[C@@H]1[C@]32OO4 | -9.66% [at 35.3 µM] (inactive) | 
CC(C)N(CCC(C(N)=O)(c1ccccc1)c1ccccn1)C(C)C (stereo unspecified) | -3.28% [at 35.3 µM] (inactive) | 
C#CCOC(C(=O)OCCN(C)C)(c1ccccc1)c1ccccc1 | 10.9% [at 35.3 µM] (inactive) | 
c1ccc(C2CC2)c(OCC2=NCCN2)c1 | -0.865% [at 35.3 µM] (inactive) | 
Clc1cccc(SC2CCNCC2)n1 | -11.6% [at 35.3 µM] (inactive) | 
CCCCCCCCCCOC(=O)c1ccccc1C(=O)OCCCCCCCCCC | -0.288% (inactive) | 
[O-][Cl+]O | 0.0177% (inactive) | 
c1ccc(CN2CCNCC2)cc1 | -3.45% [at 200 µM] (inactive) | 
OCCCBr | -2.99% (inactive) | 
C/C(=C\c1ccccc1)[N+](=O)[O-] | -11% (inactive) | 
CNP(=O)(OC)Oc1ccc(C(C)(C)C)cc1Cl (stereo unspecified) | 1.18% (inactive) | 

SMILES | cytotoxicity | Potency
O=C(CBr)Nc1ccc(Cl)cc1C(=O)c1ccccc1F | 10.5% [at 35.3 µM] (inactive) | 
CN(C)c1ccc(N(C)C)cc1 | -4.68% (inactive) | 
Brc1ccc(Oc2ccccc2)cc1 |  | inactive
NCCCNCCCN | -4.88% (inactive) | 
BrCC(Br)C1CCC(Br)C(Br)C1 (stereo unspecified) | 2.1% (inactive) | 
C=C(C#N)CCC#N | 0.28% (inactive) | 
C=CCN1CC[C@]23c4c5ccc(O)c4O[C@H]2C(=O)CC[C@@]3(O)[C@H]1C5 | -0.662% [at 35.3 µM] (inactive) | 
O=[N+]([O-])C(Br)(CO)CO | 0.962% (inactive) | 
CCCCCCC#N | 0.742% (inactive) | 
CO[C@@H]1[C@H](OC(=O)NC(=O)CCl)CC[C@]2(CO2)[C@H]1[C@@]1(C)O[C@@H]1CC=C(C)C | -3.97% [at 15.8 µM] (inactive) | 
O=C1c2ccccc2C(=O)C1C(=O)C(c1ccccc1)c1ccccc1 | -4.69% [at 35.3 µM] (inactive) | 
CN1[C@@H]2CC[C@H]1CC(OC(=O)c1cc(Cl)cc(Cl)c1)C2 (stereo partly specified) | -5.03% [at 35.3 µM] (inactive) | 
C=COC(C)=O | 0.0019% (inactive) | 
CN1C(=O)NC(=O)C(C)(C2=CCCCC2)C1=O (stereo unspecified) | -1.55% [at 35.3 µM] (inactive) | 
CCCCCC[N+](=O)[O-] | 7.45% (inactive) | 
O=C(NC(=O)c1c(F)cccc1F)Nc1ccc(OC(F)(F)C(F)OC(F)(F)F)c(Cl)c1 (stereo unspecified) | 0.386% [at 35.3 µM] (inactive) | 
COc1c(C(C)(C)C)cc([N+](=O)[O-])c(C)c1[N+](=O)[O-] | 0.318% (inactive) | 

experiment: qHTS RealTime-Glo MT Cell Viability Assay in HepG2 cells - 40 hour (AID 1224870); details: RealTime-Glo luminescence; series mostly up to 76.8 µM; activity change, negative = cytotoxic: at the top concentration; further: potency means the concentration at half of the fitted maximal effect
Summary of the method: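 HepG2 cells (600/well) mixed with RealTime-Glo MT reagent, settled 5 h at 37 C/5% CO2 before compound addition. Nonlytic NanoLuc luminescence from viable-cell prosubstrate reduction read repeatedly during 40 h treatment at 37 C.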

SMILES | activity change, negative = cytotoxic | Potency
Cc1ccccc1C(=O)Nc1cccc(OC(C)C)c1 | -5.94% (inactive) | 
CCCC(Cn1cncn1)c1ccc(Cl)cc1Cl (stereo unspecified) | -10.7% (inactive) | 
CCO[C@H]1O[C@@H]2OC3(C)CC[C@H]4[C@H](C)CC[C@@H]([C@H]1C)[C@@]24OO3 | -0.558% [at 35.3 µM] (inactive) | 
BrCCCCBr | 2.25% (inactive) | 
C[C@@H]1CC[C@H]2[C@@H](C)C(=O)O[C@@H]3O[C@@]4(C)CC[C@@H]1[C@]32OO4 | 1.08% [at 35.3 µM] (inactive) | 
c1ccc(C2CC2)c(OCC2=NCCN2)c1 | 3.28% [at 35.3 µM] (inactive) | 
Clc1cccc(SC2CCNCC2)n1 | -0.981% [at 35.3 µM] (inactive) | 
CCCCCCCCCCOC(=O)c1ccccc1C(=O)OCCCCCCCCCC | 0.141% (inactive) | 
[O-][Cl+]O | -1.3% (inactive) | 
OCCCBr | 0.755% (inactive) | 
C/C(=C\c1ccccc1)[N+](=O)[O-] |  | 21.9 µM (active)
CNP(=O)(OC)Oc1ccc(C(C)(C)C)cc1Cl (stereo unspecified) | -3.54% (inactive) | 
O=C(CBr)Nc1ccc(Cl)cc1C(=O)c1ccccc1F | 1.62% [at 35.3 µM] (inactive) | 
Brc1ccc(Oc2ccccc2)cc1 |  | inactive
C=CCN1CC[C@]23c4c5ccc(O)c4O[C@H]2C(=O)CC[C@@]3(O)[C@H]1C5 | 0.0434% [at 35.3 µM] (inactive) | 
CCCCCCC#N | -3.8% (inactive) | 
CN1[C@@H]2CC[C@H]1CC(OC(=O)c1cc(Cl)cc(Cl)c1)C2 (stereo partly specified) | -24.5% [at 35.3 µM] (inactive) | 
C=COC(C)=O | -0.404% (inactive) | 
CCCCCC[N+](=O)[O-] | 0.0061% (inactive) | 
O=C(NC(=O)c1c(F)cccc1F)Nc1ccc(OC(F)(F)C(F)OC(F)(F)F)c(Cl)c1 (stereo unspecified) | -10% [at 35.3 µM] (inactive) | 
COc1c(C(C)(C)C)cc([N+](=O)[O-])c(C)c1[N+](=O)[O-] | 2.64% (inactive) | 
